GLP1R ag: agonists of human GLP-1 receptor. P43220. HEK293 GLP-1R CRE-luciferase, luminescence, 4-6 h; cells express a hypersensitive GLP-1R form. Potency, µM (titrated, usually from 45.6 µM), for the others: at the highest dose activation, usual class: activators. 0.007% of 380,000 active; further: % of control where 0% means no effect
Target sequence (P43220 whole entry, looked up): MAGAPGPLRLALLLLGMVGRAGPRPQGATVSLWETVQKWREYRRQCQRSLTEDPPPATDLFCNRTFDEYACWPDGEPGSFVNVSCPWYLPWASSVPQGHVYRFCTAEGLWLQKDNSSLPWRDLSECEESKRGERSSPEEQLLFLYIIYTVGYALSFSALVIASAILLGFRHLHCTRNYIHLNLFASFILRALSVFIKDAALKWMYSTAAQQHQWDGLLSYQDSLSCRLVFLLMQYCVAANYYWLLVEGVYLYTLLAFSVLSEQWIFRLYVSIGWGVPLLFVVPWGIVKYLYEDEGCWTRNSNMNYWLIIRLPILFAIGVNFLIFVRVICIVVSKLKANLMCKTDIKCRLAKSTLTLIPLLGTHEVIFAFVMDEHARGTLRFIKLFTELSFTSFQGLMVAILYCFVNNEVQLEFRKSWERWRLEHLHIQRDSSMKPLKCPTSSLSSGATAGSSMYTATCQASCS
GLP1R cytotox: cytotoxicity counter-screen for GLP-1 receptor inverse agonists; Potency, µM (highest dose often 38.3 µM), for the others: at the highest dose activity change, negative = inhibition, usual class: inhibitors; 0.13% of 410,000 active; HEK293 cAMP-luciferase reporter cells, luminescence, 24 h; AID 624418;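 further: loss of luciferase light is scored as toxicity; on the % scale 0 is the no-effect control and ±100 the full control effect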
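MLSMR compounds, 24 hr on cells at 37 deg C/5% CO2; luminescence after luciferase reagent (12 min RT). Inhibition counted as the undesired cytotoxic outcome.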
PTHR1 agonist: PTHR1 (human) receptor agonism; AID 743266; Potency, µM (titrated, usually from 115 µM), without a hit: top-dose activation, usual class: activators; Q03431; HEK293 GP2 PTHR1 cells, GloSensor cAMP luminescence, 1 h; 0.075% of 410,000 active; further: nearly all actives have a fitted effect of over 55% in size
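HEK-293-derived GP2 cells expressing PTHR1 and a GloSensor cAMP reporter, 3,000/well, plated overnight, given luciferin plus IBMX (each 0.5 mM as added) for 1 h at 37 °C, then compound for 1 h at 37 °C. Luminescence was read after 15 min at room temperature.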
GLP-1R inv ag: GLP-1 receptor (human) inverse agonism; HEK293 GLP-1R CRE-luciferase, luminescence, 24 h; GLP-1R form is constitutively active; Potency, µM (series often up to 38.3 µM), for the others: top-dose activity change, negative = inhibition, hits mostly inhibitors; 1.6% of 410,000 active; AID 624417; further: on the % scale 0 is the no-effect control and ±100 the full control effect; nearly all actives have a fitted effect of over 55% in size
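Luminescence readout: a drop in cAMP-driven luciferase signal flags inverse agonism at a constitutively active GLP-1R stably expressed in HEK293. Compound exposure lasted 24 hr at 37 deg C, 5% CO2.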
Numbers without * were called inactive; [ ] = another dose, or the depositor's remark. The list is not random: actives were taken first. Their share in the collection is about 1.7%. The call rests on the fitted dose curve; in most records, active means well fitted curve in the direction sought with a large enough effect; inconclusive means small, poorly fitted or top-dose-only effect, or another doubt; inactive means no such curve, though single readings can be large; an effect the other way counts as inactive or inconclusive. Potency means the concentration at half of the fitted maximal effect.

Screening CC(C)[C@H](NC(=O)[C@@H]1Cc2ccccc2CN1)C(=O)Nc1ccc2c(c1)OCO2 returned GLP1R ag -6.0%, GLP1R cytotox -31.4%, PTHR1 agonist inactive and GLP-1R inv ag 4.3%.
`CC(C)(C)c1ccc(C(=O)Nc2ccc(Cl)cc2)cc1` gave GLP1R ag -0.5%, GLP1R cytotox -2.6%, PTHR1 agonist inactive and GLP-1R inv ag 18.2%.
For CCCCn1c2ccc(F)cc2c2nnc(SCCN(CC)CC)nc21 the results were GLP1R ag 7.9%, GLP1R cytotox 1.6%, PTHR1 agonist -34.2% and GLP-1R inv ag 20.6%.
Screening Cc1ccccc1C(=O)NC(=S)N(C)C1CCCCC1 returned GLP1R ag -1.5%, GLP1R cytotox inconclusive, PTHR1 agonist -20.3% and GLP-1R inv ag inconclusive.
`Cc1cccc(C(=O)NC(NCCc2ccccc2)C(Cl)(Cl)Cl)c1` (configuration not stated) gave GLP1R ag 5.5%, GLP1R cytotox 82.9%, PTHR1 agonist inactive and GLP-1R inv ag 4.47µM*.
For COc1cccc(CNC(=O)CSC2=Nc3ccccc3C3=NC(C)C(=O)N23)c1OC (configuration not stated) the results were GLP1R cytotox -4.7%, PTHR1 agonist -15.8% and GLP-1R inv ag 14.1%.
Screening CCc1cccc(C)c1NC(=O)CN1C(=O)NC(C)(CCC(C)C)C1=O (configuration not stated) returned GLP1R ag 18.0%, GLP1R cytotox 1.9%, PTHR1 agonist -13.2% and GLP-1R inv ag -23.4%.
COc1ccc2[nH]c3c(c2c1)CCN1C(=O)C(CC(=O)NCCC2=CCCCC2)C[C@H](C(=O)N(C(C)C)C(C)C)[C@@]31C (some centres not stated) was read as GLP1R ag -2.3%, GLP1R cytotox inconclusive, PTHR1 agonist inactive and GLP-1R inv ag 10µM*.
Screening COc1ccc(OC)c(NC(=O)CSC2=Nc3ccccc3C3=NC(CC(=O)NCc4ccc5c(c4)OCO5)C(=O)N23)c1 (configuration not stated) returned GLP1R cytotox -1.0%, PTHR1 agonist -34.1% and GLP-1R inv ag 36.1%.
O=C(CNC(=O)Cc1ccccc1)NCC(=O)N1CCN(C(c2ccccc2)c2ccccc2)CC1 was read as GLP1R ag -5.8%, GLP1R cytotox 5.6%, PTHR1 agonist -12.9% and GLP-1R inv ag inconclusive.
Screening CC(/C=C1\SC(=S)N(CCC(=O)Nc2cccc(C(=O)O)c2)C1=O)=C\c1ccccc1 returned GLP1R ag -0.5%, GLP1R cytotox 8.8%, PTHR1 agonist -21.3% and GLP-1R inv ag 10.8%.
Screening C[C@H](c1ccccc1)N1C[C@H](COCc2ccccc2)Oc2cc(N3CC[C@H](O)C3)ccc2S1(=O)=O returned GLP1R ag 4.1%, GLP1R cytotox -5.7%, PTHR1 agonist -7.9% and GLP-1R inv ag 10µM*.
Screening COc1ccccc1NS(=O)(=O)c1cc([N+](=O)[O-])ccc1N/N=C/c1c[nH]c2ccccc12 returned GLP1R ag 0.3%, GLP1R cytotox -23.5%, PTHR1 agonist inactive and GLP-1R inv ag 5.01µM*.
`COP(=O)(OC)OC(c1ccc(Cl)cc1)P(=O)(OC)OC` (configuration not stated) gave GLP1R ag -1.8%.
For COc1ccc([C@H]2C[C@@H](O)[C@H](n3cc(C4CC4)nn3)CN2CC2CCCCC2)cc1 the results were GLP1R ag 6.0%, GLP1R cytotox -14.5%, PTHR1 agonist -28.9% and GLP-1R inv ag 7.94µM*.
Screening O=C(Nc1ccc(Br)cc1)c1ccc(F)c(S(=O)(=O)NC2CCCCCC2)c1 returned GLP1R cytotox inconclusive, PTHR1 agonist -58.6% and GLP-1R inv ag 3.16µM*.
Screening NC(=S)N=Nc1c(O)n(CCCl)c2ccc(Cl)cc12 returned GLP1R ag 26.3%, GLP1R cytotox 1.26µM*, PTHR1 agonist -14.8% and GLP-1R inv ag inconclusive.
`O=C1CCN(CCc2ccccc2)CCN1[C@H](COc1ccccc1)Cc1ccccc1` gave GLP1R ag -4.8%, GLP1R cytotox -17.3%, PTHR1 agonist -32.2% and GLP-1R inv ag 10µM*.
Screening Cc1cc(C)c(C)c(S(=O)(=O)NCC(=O)NCC2CCCCC2)c1C returned GLP1R ag 13.1%, GLP1R cytotox 17.3%, PTHR1 agonist -22.9% and GLP-1R inv ag 6.31µM*.
COC(=O)c1cc(C(=O)N2CCN(c3cccc(C)c3C)CC2)cc([N+](=O)[O-])c1 was read as GLP1R ag 11.3%, GLP1R cytotox inconclusive, PTHR1 agonist -86.5% and GLP-1R inv ag 3.98µM*.
O=C(CN1C(=O)C(=O)N(CCC2=CCCCC2)C1=O)Nc1ccc(F)cc1F was read as GLP1R ag -16.9%, GLP1R cytotox -23.6%, PTHR1 agonist -13.7% and GLP-1R inv ag -12.6%.
COC(=O)c1ccc2c(c1)C(C)(C)C(/C=C/c1ccccc1O)=[N+]2C was read as GLP1R ag -23.0%, GLP1R cytotox 10µM*, PTHR1 agonist -17.9%[57.5 µM] and GLP-1R inv ag inconclusive.
For CCc1ccc2nc(N(CCN(C)C)C(=O)c3ccc4ccccc4c3)sc2c1 the results were GLP1R ag -0.9%, GLP1R cytotox 7.9%, PTHR1 agonist inactive and GLP-1R inv ag 12.6µM*.
`CC(Sc1nnc(CN2CCCC2)n1Cc1ccccc1)C(=O)Nc1ccc(F)c(F)c1F` (configuration not stated) gave GLP1R ag 6.1%, GLP1R cytotox -10.2%, PTHR1 agonist inactive and GLP-1R inv ag 5.01µM*.
For c1ccc(Oc2nc(Oc3ccccc3)nc(N3CCOCC3)n2)cc1 the results were GLP1R ag -1.3%, GLP1R cytotox 4.8%, PTHR1 agonist -37.6% and GLP-1R inv ag 7.94µM*.
Screening O=C(Cn1cc(SCc2c(F)cccc2Cl)c2ccccc21)N1CCCCC1 returned GLP1R cytotox -5.7%, PTHR1 agonist inactive and GLP-1R inv ag -4.2%.
For Cn1cc(CNCc2cn(C)nc2-c2ccc(C3CCCCC3)cc2)cn1 the results were GLP1R ag 19.1%, GLP1R cytotox -0.5%, PTHR1 agonist -6.5% and GLP-1R inv ag 7.94µM*.
`COCCCNC(=S)N(CCO)Cc1cc2cc3c(cc2[nH]c1=O)OCO3` gave GLP1R ag 8.7%, GLP1R cytotox -0.2%, PTHR1 agonist inactive and GLP-1R inv ag 12.8%.
C/C=C1\COC(C(=O)NCc2ccccc2)(C(F)(F)F)C=C1C=C(C)C (configuration not stated) was read as GLP1R ag 8.0%, GLP1R cytotox 0.7%, PTHR1 agonist -16.4% and GLP-1R inv ag 10µM*.
`COc1ccc(OC)c(CCNC(=O)C(C)n2c(C)c3cnn(-c4ccccc4)c(=O)c3c2C)c1` (configuration not stated) gave GLP1R cytotox -10.2%, PTHR1 agonist inactive and GLP-1R inv ag 6.3%.
Screening Cc1c(C(=O)c2ccc(F)cc2)c2ccccn2c1CCc1ccccn1 returned GLP1R ag 4.0%, GLP1R cytotox -12.0%, PTHR1 agonist -27.3% and GLP-1R inv ag 10µM*.
`CO[C@]1(NC(=O)C2SC(=C(C(N)=O)C(=O)O)S2)C(=O)N2C(C(=O)O)=C(CSc3nnnn3C)CS[C@H]21` (some centres not stated) gave GLP1R ag -0.7%[19.8 µM].
`COc1cc(OC)c(NC(=O)c2cn(C3CCCC3)c(=O)c3c2c2ccccc2n3C)cc1Cl` gave GLP1R cytotox 7.3%, PTHR1 agonist -11.4% and GLP-1R inv ag 11.4%.

From PubChem
